Shown are actives, neighbours in structure and some others; about 3% of the full set was active somewhere.
GRP78 ERSR act = inducers of ER stress response in human glioma cells; Potency, µM, without a hit: at the top dose activation, usual class: activators; hit rate 0.02% among 420,000; U87-MG GRP78 promoter luciferase reporter, 16 h; also: potency is read from the fitted curve at half-maximal effect; series mostly up to about 76 µM; % of control where 0% means no effect; nearly all actives have a fitted effect of over 35% in size
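ERSR induction read as luciferase luminescence (Bright-Glo, 10 min at room temperature) in stably transfected human U87-MG glioma cells exposed to compounds for 16 h, using GRP78 as sensor.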
Nrf2 ARE act = activates Nrf2 signaling; hit rate 0.31% among 410,000; AREc32 ARE-luciferase reporter (MCF7-derived line), luminescence, 24 h; Potency, µM (doses to about 46.1 µM), inactives show at the highest dose activation, hits mostly activators; AID 624171; also: potency is read from the fitted curve at half-maximal effect; % of control where 0% means no effect; nearly all actives have a fitted effect of over 65% in size
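AREc32_Fluc, 1000 cells/well, OPTI-MEM + 5% FBS, o/n 37 deg C 5% CO2; 23 nL cpd by pin tool, 24 hr; Steady-Glo 30 min RT, luminescence.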
D3 antag = antagonists of human D3 dopamine receptor; max response, negative = inhibition, %; D3R cells, DiscoveRx beta-arrestin luminescence, antagonist mode; hits give low values; P35462; hit rate 2.5% among 360,000; AID 652054; in the data active = max response below about -50%; inconclusive = no clear call, values can overlap the other calls; also: % is scaled to controls: 0 for no effect and ±100 for the full control effect
Target sequence (P35462 whole entry, looked up): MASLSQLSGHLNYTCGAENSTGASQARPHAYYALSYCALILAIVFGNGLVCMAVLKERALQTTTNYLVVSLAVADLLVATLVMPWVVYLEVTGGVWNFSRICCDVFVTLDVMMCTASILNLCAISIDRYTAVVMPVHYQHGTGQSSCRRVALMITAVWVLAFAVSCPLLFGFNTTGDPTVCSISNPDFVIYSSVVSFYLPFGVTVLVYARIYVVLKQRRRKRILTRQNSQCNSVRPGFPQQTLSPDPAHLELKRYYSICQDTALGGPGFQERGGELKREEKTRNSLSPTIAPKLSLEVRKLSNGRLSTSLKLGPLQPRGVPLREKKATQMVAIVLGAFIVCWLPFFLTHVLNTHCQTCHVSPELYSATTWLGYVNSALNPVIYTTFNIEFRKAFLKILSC
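Cells plated overnight at 1500 cells/well, then exposed to library compounds with dopamine controls for 90 minutes at 37 degrees C. DiscoveRx reagent added for 30–60 minutes at room temperature; luminescence read, quantitative HTS format.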
D3 ag = agonists of human D3 dopamine receptor; D3R DiscoveRx beta-arrestin cells, luminescence, 90 min; AID 652048; hit rate 0.58% among 410,000; max activation, %; in the data active = max activation above about 30%; also: 0% is about no effect
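Agonist mode: compounds and dopamine controls were applied to plated cells for 90 min at 37 degrees C after an overnight attachment at 1500 cells/well. Luminescent read-out followed 30 - 60 minutes at room temperature with DiscoveRx detection reagent.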
* marks the source's active call; other numbers are inactive results. Unless noted, calls follow the shape of the dose curve; as a rule, active = well fitted curve in the direction sought with a large enough effect; inconclusive = small, poorly fitted or top-dose-only effect, or another doubt; inactive = no such curve, though single readings can be large; an effect the other way counts as inactive or inconclusive.

How did O=C1Nc2ccccc2/C1=N/c1sc2c(c1C(=O)NCCc1ccccc1)CCCC2 do in these assays?
GRP78 ERSR act: 8.1%; Nrf2 ARE act: 18.8%; D3 antag: -89.9*; D3 ag: -18.9

How did CCCCCCCCCC[n+]1cccc2cc(Br)ccc21 do in these assays?
GRP78 ERSR act: -3.7%

What do the screens show for `CCCN1CCN(C(=O)Cn2nc(C)n3c(cc4c(OC)cccc43)c2=O)CC1`?
GRP78 ERSR act: -5.2%; Nrf2 ARE act: 0.0%; D3 antag: -1.2; D3 ag: 45.5*

Results for COc1ccc(Cl)cc1NC(=O)C1COc2ccccc2O1 (configuration not stated) ?
GRP78 ERSR act: 3.4%; Nrf2 ARE act: 3.55µM*; D3 antag: inconclusive; D3 ag: 4.4

Results for O=C(NCCc1nnc2n1CCN(Cc1ccc(F)c(F)c1)CC2)c1ccoc1 ?
GRP78 ERSR act: -4.3%

What do the screens show for `CCCCCCCN1N=C(C)C(C(=O)c2ccccc2)C1=O` (configuration not stated)?
GRP78 ERSR act: -3.0%; Nrf2 ARE act: -1.2%; D3 antag: -24.7; D3 ag: 3.5

How did CCOC(=O)c1ccc(NC(=O)C2CC(O)CN2S(=O)(=O)c2ccc(C)cc2)cc1 (configuration not stated) do in these assays?
GRP78 ERSR act: -0.7%; Nrf2 ARE act: -0.8%; D3 antag: -54.5*; D3 ag: -17.9

What do the screens show for `Cc1cc(C(F)F)n2nc(C(=O)Nc3ccc(F)cc3F)nc2n1`?
GRP78 ERSR act: 3.6%; Nrf2 ARE act: 0.5%; D3 antag: -53.7*; D3 ag: 4.5

Results for O=C(NC(=S)Nc1ccc(CN2CCOCC2)cc1)c1cc2ccccc2o1 ?
GRP78 ERSR act: -0.3%; Nrf2 ARE act: -1.6%; D3 antag: 35.0; D3 ag: 2.0

How did COc1cccc(OC)c1OCCN1CCC(C(=O)NC(c2ccccc2)c2ncccc2C)CC1 (configuration not stated) do in these assays?
GRP78 ERSR act: -2.7%; Nrf2 ARE act: -0.5%; D3 antag: inconclusive; D3 ag: -17.5

How did Cc1ccc(/C=C2\SC(=S)N(/N=C/c3cc([N+](=O)[O-])ccc3O)C2=O)o1 do in these assays?
GRP78 ERSR act: -2.1%; Nrf2 ARE act: 2.0%; D3 antag: -74.9*; D3 ag: -4.4

Results for Cc1cccc(OCCCCNCc2ccccc2)c1 ?
GRP78 ERSR act: -2.2%; Nrf2 ARE act: 2.5%; D3 antag: inconclusive; D3 ag: -13.5

How did O=C(O)CCCN1C(=O)C2C3CCC(C3)C2C1=O (configuration not stated) do in these assays?
GRP78 ERSR act: -4.9%; Nrf2 ARE act: 0.5%; D3 antag: -73.4*; D3 ag: 3.1

How did Fc1ccc(CNc2nc3ccc(Cl)cc3n3nnnc23)cc1 do in these assays?
GRP78 ERSR act: -2.3%; Nrf2 ARE act: 9.7%; D3 ag: -2.6

What do the screens show for `O=C(CCN1CCc2ccccc2C1)Nc1ccc(F)c(F)c1`?
GRP78 ERSR act: -4.4%; Nrf2 ARE act: 0.0%; D3 antag: -102.8*; D3 ag: -18.0

What do the screens show for `O=C(/C=C/c1ccco1)OCC1CCCN2CCCCC12` (configuration not stated)?
GRP78 ERSR act: 1.6%; Nrf2 ARE act: 20.1%; D3 antag: -7.9; D3 ag: 0.0

How did CCc1cccc(NC(=O)CCc2c(C)nc3c(c2C)c(=O)n(C)c(=O)n3C)c1 do in these assays?
GRP78 ERSR act: -3.2%; Nrf2 ARE act: 0.2%; D3 ag: -3.5

Results for Cc1nn(C)cc1CN1CCOc2ccc(CN3CCC(Oc4cccnc4)CC3)cc2C1 ?
GRP78 ERSR act: 0.8%

Results for CCc1nnc(NC(=O)c2ccc3ncsc3c2)s1 ?
GRP78 ERSR act: -2.1%; Nrf2 ARE act: -0.1%; D3 antag: -4.3; D3 ag: 3.5

Results for O=C(CCN1C(=O)COc2ccccc21)NCCN1CCN(c2ccccc2F)CC1 ?
GRP78 ERSR act: -5.9%; Nrf2 ARE act: 0.2%; D3 antag: -64.1*; D3 ag: -18.1

How did COc1ccc(F)c(CN2CCOc3ccc(CN4CCC(O)(c5cccnc5)CC4)cc3C2)c1 do in these assays?
GRP78 ERSR act: -4.6%

What do the screens show for `O=C(CN1C(=O)COc2ccccc21)NCCCN1CCN(c2ccccc2F)CC1`?
GRP78 ERSR act: -3.9%; Nrf2 ARE act: 2.3%; D3 antag: -90.5*; D3 ag: 2.4

What do the screens show for `Cc1c(C(=O)N2CC[C@@H]3CCCC[C@H]3C2)sc2ncnc(NCCc3ccccn3)c12`?
GRP78 ERSR act: -5.8%

What do the screens show for `COc1ccc(NC(=O)C2CCC(C)(C(=O)O)C2(C)C)cc1` (configuration not stated)?
GRP78 ERSR act: -2.4%; Nrf2 ARE act: -0.3%; D3 antag: -54.8*; D3 ag: 5.3

How did CC(C)CN(CC(C)C)c1ccc(/C=C/c2ccnc3ccccc23)cc1 do in these assays?
GRP78 ERSR act: -0.3%

Results for CC(=O)N(c1ccc2oc(=O)sc2c1)S(=O)(=O)c1cccs1 ?
GRP78 ERSR act: -3.8%; Nrf2 ARE act: 0.3%; D3 antag: -50.9*; D3 ag: 5.7

Results for O=C(Cc1csc(Nc2nc(=S)[nH]c3ccccc23)n1)NCCCN1CCN(c2ccccc2F)CC1 ?
GRP78 ERSR act: -8.4%; Nrf2 ARE act: inconclusive; D3 antag: -69.2*; D3 ag: 4.0

What do the screens show for `O=[N+]([O-])c1ccc2n[nH]nc2c1`?
GRP78 ERSR act: -5.5%; Nrf2 ARE act: -1.1%; D3 antag: -70.2*; D3 ag: -5.4

What do the screens show for `Cn1c(NC2CCCCC2)cc(=O)n(C)c1=O`?
GRP78 ERSR act: -2.7%; Nrf2 ARE act: -0.2%; D3 antag: -11.9; D3 ag: 4.9

How did Cc1ccc(-c2nn(-c3ccccc3)cc2/C=N/n2c(-c3cccs3)n[nH]c2=S)cc1 do in these assays?
GRP78 ERSR act: 5.6%; Nrf2 ARE act: 2.3%; D3 antag: 3.3; D3 ag: 7.3

Results for CN1CCC(N(C)C(=O)c2cc(-c3ccccc3Cl)nc3ccccc23)CC1 ?
GRP78 ERSR act: -0.9%; Nrf2 ARE act: 1.4%; D3 antag: -59.5*; D3 ag: -11.3

What do the screens show for `Cc1ccc(-c2c(C)n3c4c(=O)n(C)c(=O)n(C)c4nc3n2CCO)cc1`?
GRP78 ERSR act: -2.6%; Nrf2 ARE act: -0.4%; D3 ag: 45.6*

How did O=[N+]([O-])c1ccc(N2CCN(Cc3ccccc3)CC2)s1 do in these assays?
GRP78 ERSR act: -9.0%; Nrf2 ARE act: -0.2%; D3 antag: -65.7*; D3 ag: -8.8

How did OCCN1CCN(C2Cc3cc(Cl)ccc3Sc3ccc(Cl)cc32)CC1 (configuration not stated) (tested in a mixture with another compound) do in these assays?
GRP78 ERSR act: -18.6%; Nrf2 ARE act: -0.1%; D3 antag: -71.9*; D3 ag: 6.0

Results for CC(C)C[C@@H](CN=[N+]=[N-])N1CCN(CCc2ccccc2)CCC1=O ?
GRP78 ERSR act: -2.6%

Results for Cc1ccc(NC(=S)C2=C(O)c3sccc3N(C)S2(=O)=O)cc1 ?
GRP78 ERSR act: 3.3%; Nrf2 ARE act: 3.2%; D3 antag: -87.5*; D3 ag: 4.4

What do the screens show for `COc1ccc(CN2C(=O)C(O)(CC(=O)c3ccc4c(c3)OCO4)c3ccccc32)cc1OC` (configuration not stated)?
GRP78 ERSR act: -1.3%; Nrf2 ARE act: 0.3%; D3 antag: 3.5; D3 ag: 35.6*

Results for COc1ccc(CN2CCC3(CCC(CNC(=O)c4ccco4)O3)CC2)c(OC)c1C (configuration not stated) ?
GRP78 ERSR act: -3.6%

Assay outcomes deposited in PubChem BioAssay by National Center for Advancing Translational Sciences (NCATS).
